Test results published in PubChem BioAssay (NCATS).
Inconclusive results are not listed. Values without a mark were called inactive. Activity calls are given as the source filed them. Calls come from the whole dose curve; as a rule, active = well fitted cell-killing curve with a large enough effect; inconclusive = small, poorly fitted or top-dose-only effect, or effect the other way; inactive = no such curve, though single readings can be large or run the other way.

Assay: Quantitative High-Throughput drug screen in 47 multiple myeloma cell lines against the NCATS MIPE library collection: OCIMY1_PLB cell viability assay (AID 1918979); note: nearly all actives have a fitted effect of over 35% in size
Details: OCI-MY1 myeloma viability, CellTiter-Glo ATP, 48 h; series mostly up to 45.8 µM; viability: at the top concentration
Excerpt: PI: Beverly A. Mock Ph.D.
Laboratory of Cancer Biology and Genetics,
Center for Cancer Research, National Cancer Institute,
National Institute of Health, Bethesda, Maryland
Drug resistance and disease progression are common in multiple myeloma (MM) patients, underscoring the need for new therapeutic combinations. […] We hypothesized that effective combinations would reduce MYC expression and enhance p16 activity. […] These preclinical data identify potentially useful drug combinations for evaluation in drug-resistant MM and reveal potential mechanisms of combined drug sensitivity.
Described herein is the primary MIPE qHTS used to cherrypick compounds. Validated compounds were then further tested for potential synergistic activiy.
[1] Peat TJ, Gaikwad SM, Dubois W, Gyabaah-Kessie N, Zhang S, Gorjifard S, Phyo Z, Andres M, Hughitt VK, Simpson RM, Miller MA, Girvin AT, Taylor A, Williams D, D'Antonio N, Zhang Y, Rajagopalan A, Flietner E, Wilson K, Zhang X, Shinn P, Klumpp-Thomas C, McKnight C, Itkin Z, Chen L, Kazandijian D, Zhang J, Michalowski AM, Simmons JK, Keats J, Thomas CJ, Mock BA. Drug combinations identified by high-throughput screening promote cell cycle transition and upregulate Smad pathways in myeloma. Cancer Lett. 2023 Aug 1;568:216284. doi: 10.1016/j.canlet.2023.216284. Epub 2023 Jun 24. PMID: 37356470; PMCID: PMC10408729.
SEQUENCE No. (e.g., 1, 2, 3, etc.); […] (e.g., Cells, Incubation, Reagent, etc.); VALUE and DESCRIPTION.
1; Cells; 5 uL; white, solid bottom 1536-well Greiner assay plate.
2; Compounds; 23 nL; Kalypsis pin tool (Wako USA) equipped with a 1536-well pin head to transfer to the assay plates.
3; Incubation; 48 hours; 37C incubation.
4; Reagent;5uL; CellTiter Glo (Promega).
5; Detector; 425V; Luminescence; Viewlux PerkinElmer.
NOTES (numbers refer to Sequence numbers above)
1. The cell-based screening methods employed in this study were like those previously published. Briefly, the corresponding myeloma cell lines were screened in 1,536-well plates with 500 cells, 5-uL per well for inhibition of cell viability (assessed by measuring ATP levels with CellTiterGlo).
2. NCATS MIPE 4.0 library of approved and investigational drugs were added using the Kalypsis pin tool. Wells treated with DMSO only for 100% viability and media only for 0% viability were used as controls.
3. The assay plates were covered and incubated for 48 hours in a 37C, 5% CO2 incubator with controlled humidity.
4. After 48 hours, CellTilter-GloTM luminescent substrate mix (Promega) reagent was added to the assay plate and plates we incubated for 5 min at room temperature.
5. Signal was measured as median relative luminescence units on a ViewLux (PerkinElmer) multiplate reader.
[1] Heske CM, Davis MI, Baumgart JT, Wilson K, Gormally MV, Chen L, Zhang X, Ceribelli M, Duveau DY, Guha R, Ferrer M, Arnaldez FI, Ji J, Tran HL, Zhang Y, Mendoza A, Helman LJ, Thomas CJ. Matrix Screen Identifies Synergistic Combination of PARP Inhibitors and Nicotinamide Phosphoribosyltransferase (NAMPT) Inhibitors in Ewing Sarcoma. Clin Cancer Res. 2017 Dec 1;23(23):7301-7311. doi: 10.1158/1078-0432.CCR-17-1121. Epub 2017 Sep 12. PMID: 28899971; PMCID: PMC6636827.
Potency is the fitted concentration of half-maximal effect.

Row | SMILES | Potency | viability
1 | C[C@@H]1CC=CC=CC=CC=C[C@@H](O[C@@H]2O[C@H](C)[C@@H](O)[C@H](N)[C@H]2O)C[C@@H]2O[C@](O)(C[C@@H](O)C[C@@H]3O[C@@H]3C=CC(=O)O1)C[C@H](O)[C@@H]2C(=O)O | 9.35 µM (active) | –
2 | COc1cc([C@H]2Oc3cc([C@H]4Oc5cc(O)cc(O)c5C(=O)[C@H]4O)ccc3O[C@H]2CO)ccc1O | 20.9 µM (active) | –
3 | Cc1cc(C(C)Nc2ccccc2)c2nc(N3CCOCC3)cc(=O)n2c1 (stereo not given) | – | 93.3%
4 | CCC(=C(c1ccc(O)cc1)c1ccc(OCCNC)cc1)c1ccccc1 | 23.5 µM (active) | –
5 | CN(C)CCOc1ccc(C(=C(CCCl)c2ccccc2)c2ccccc2)cc1 | – | 77.4%
6 | COc1c(C)c2c(c(O)c1CC=C(C)CCC(=O)O)C(=O)OC2 | 13.2 µM (active) | –
7 | CCC(c1ccc(O)cc1)C(CC)c1ccc(O)cc1 (stereo not given) | – | 104%
8 | CC(C)n1c(C=C[C@H](O)C[C@H](O)CC(=O)O)c(-c2ccc(F)cc2)c2ccccc21 | – | 96.4%
9 | Cc1cc(NC(=O)Nc2ccc(N(C)C)cc2)c2cc(F)cc(F)c2n1 | – | 94.7%
10 | COc1ccc2ccc(=O)oc2c1CC=C(C)C | 23.5 µM (active) | –
11 | Cc1cc2nc3c(=O)[nH]c(=O)nc-3n(CC(O)C(O)C(O)CO)c2cc1C (stereo not given) | – | 96.2%
12 | C[C@]12C=CC(=O)C=C1CC[C@@H]1[C@@H]2[C@@H](O)C[C@@]2(C)[C@@H]1CC[C@]2(O)C(=O)CO | – | 96.7%
13 | Oc1ccc(C=Cc2cc(O)cc(O)c2)cc1 | – | 97.5%
14 | C[C@H]1COC2=C1C(=O)C(=O)c1c2ccc2c1CCCC2(C)C | – | 85.8%
15 | O=C(Nc1ccccc1)Nc1ccc(-c2ccc(C(=O)[C@H]3CCC[C@H]3C(=O)O)cc2)cc1 | – | 112%
16 | c1ccc(-c2oc3ncnc(NC[C@@H]4CCCO4)c3c2-c2ccccc2)cc1 | – | 105%
17 | Cc1ccc(NC(=O)Nc2cc(C(F)(F)F)ccc2F)cc1Nc1ccc2c(c1)NC(=O)C2=Cc1ccc[nH]1 | 23.5 µM (active) | –
18 | CNc1nc(Nc2ccc(C(=O)N3CCOCC3)cc2OC)ncc1Cl | – | 95.9%
19 | CC1(C)[C@H]2CC[C@]3(C)[C@@H](C(=O)C=C4[C@@H]5C[C@@](C)(C(=O)O)CC[C@]5(C)CC[C@]43C)[C@@]2(C)CC[C@@H]1O | – | 121%
20 | CCCCC(F)(F)[C@@]1(O)CC[C@H]2[C@H](CC(=O)[C@@H]2CCCCCCC(=O)O)O1 | – | 112%

Row | SMILES | Potency | viability
21 | CCCCC[C@H](O)C=C[C@H]1[C@H](O)CC(=O)[C@H]1CC=CCCCC(=O)O | – | 90.1%
22 | COc1cc2nc(-c3cc(F)ccc3O)nc(N[C@@H]3CNC[C@@H]3C(C)(C)O)c2cc1OC | 18.7 µM (active) | –
23 | Cc1nn(Cc2ccccc2Cl)c(C)c1CN(C)CC(O)COc1ccc(Cl)cc1 (stereo not given) | 18.7 µM (active) | –
24 | COc1ccc(-c2cc(=O)c3c(O)cc(O[C@@H]4O[C@H](CO[C@@H]5O[C@@H](C)[C@H](O)[C@@H](O)[C@@H]5O)[C@@H](O)[C@H](O)[C@@H]4O)cc3o2)cc1O | – | 118%
25 | CC=C1C2C=C(C)CC1(N)c1ccc(=O)[nH]c1C2 (stereo not given) | – | 102%
26 | OCCn1cc(-c2ccc3c(c2)CCC3=NO)c(-c2ccncc2)n1 | – | 93.8%
27 | O=C1Nc2ccc(I)cc2C1=Cc1cc(Br)c(O)c(Br)c1 | – | 102%
28 | CC1C(=O)OC2C(O)C34C5CC(C(C)(C)C)C36C(OC(=O)C6O)OC4(C(=O)O5)C12O (stereo not given) | – | 97.2%
29 | COc1ccc2c(c1)CC[C@H]1[C@@H]2CC[C@]2(C)[C@@H](NCCCCCCN3C(=O)C=CC3=O)CC[C@H]12 | – | 104%
30 | O=C(Nc1cccc(C(F)(F)F)c1)Nc1cc(S(=O)(=O)NC2CC2)ccc1-c1ccsc1 | – | 97.4%
31 | CC[C@H]1OC(=O)[C@H](C)[C@@H](O[C@H]2C[C@@](C)(OC)[C@@H](O)[C@H](C)O2)[C@H](C)[C@@H](O[C@@H]2O[C@H](C)C[C@H](N(C)C)[C@H]2O)[C@](C)(O)C[C@H](C)C(=NOCOCCOC)[C@H](C)[C@@H](O)[C@]1(C)O | – | 111%
32 | C#CCN(C)CC1=Cc2ccccc2Oc2ccccc21 | – | 86.7%
33 | Fc1ccc(C(c2ccc(F)cc2)N2CCN(CC=Cc3ccccc3)CC2)cc1 | – | 122%
34 | COc1c(C)c2c(c(O)c1CC=C(C)CCC(=O)OCCN1CCOCC1)C(=O)OC2 | 10.5 µM (active) | –
35 | Cc1nc(C(=O)NCC(=O)O)c(O)c2ccc(Oc3ccccc3)cc12 | – | 111%
36 | N#Cc1c(N(CC(=O)O)CC(=O)O)sc(C(=O)O)c1CC(=O)O | – | 130%
37 | O=C1C(c2c(O)[nH]c3ccccc23)=Nc2ccccc21 | – | 82.5%
38 | C[C@H](CCC(=O)O)[C@H]1CC[C@H]2[C@H]3[C@@H](CC[C@]12C)[C@@]1(C)CC[C@@H](O)C[C@H]1C[C@@H]3O | – | 115%
39 | CC1=C(CC(=O)O)c2cc(F)ccc2C1=Cc1ccc(S(C)=O)cc1 (stereo not given) | – | 92.5%
40 | Cc1ccc(C2=Nc3ccc(Cl)cc3OC2)cc1 | – | 121%
